# Laboratory results taken from PubChem BioAssay (NCATS).
# Records with an inconclusive call do not appear. Where a call stands in place of a potency, no number is given. A number with no mark means an inactive call. The source made the active and inactive calls. Calls come from the whole dose curve; as a rule, active = well fitted curve in the direction sought with a large enough effect; inconclusive = small, poorly fitted or top-dose-only effect, or another doubt; inactive = no such curve, though single readings can be large; an effect the other way counts as inactive or inconclusive.
# Key:
# CRL-7250 = normal cell line; assay: Cytotoxic Profiling of Annotated Libraries Using Quantitative High-Throughput Screening (AID 1296008); details: Five cell lines viability, CellTiter-Glo ATP luminescence, 48-72 h; max response: hits give low values; note: nearly all actives have a fitted effect of over 60% in size; note: potency is the fitted concentration of half-maximal effect
# Procedure, shortened: (§1)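 Compounds were pin-transferred onto cells and incubated 48 or 72 hr at 37 degree Celsius, 95% humidity. CellTiter-Glo was added, plates sat 10 min at room temperature, then ATP-coupled luminescence was imaged as the viability read-out.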
# HaCat [1] = assay: as above; details: Five cell lines viability, CellTiter-Glo ATP luminescence, 48-72 h; max response: hits give low values
# Procedure, shortened: as §1
# KB-3-1 = assay: as above; details: Five cell lines viability, CellTiter-Glo ATP luminescence, 48-72 h; max response: hits give low values
# Procedure, shortened: as §1
# NIH3T3 [2] = assay: as above; details: Five cell lines viability, CellTiter-Glo ATP luminescence, 48-72 h; max response: hits give low values
# Procedure, shortened: as §1
# MCC-13 = assay: qHTS assay to identify novel small-molecules to repurpose for Merkel cell carcinoma treatment (AID 1296009); details: MCC and control cell lines, CellTiter-Glo viability, 72 h; series mostly up to 46 µM; note: nearly all actives have a fitted effect of over 60% in size; note: potency is the fitted concentration of half-maximal effect
# Procedure, shortened: (§2)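 Luminescence from CellTiter-Glo, read 10 min after addition at room temperature, reported viability following a 72 hr, 37 degree celsius treatment with NPC or MIPE compounds in titration; values normalized to plate controls.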
# MKL-1 = assay: as above; details: MCC and control cell lines, CellTiter-Glo viability, 72 h; series mostly up to 46 µM
# Procedure, shortened: as §2
# WaGa = assay: as above; details: MCC and control cell lines, CellTiter-Glo viability, 72 h; series mostly up to 46 µM
# Procedure, shortened: as §2
# C33A = assay: Primary qHTS to identify gynecologic anti-cancer compounds using libraries of approved drugs and bioactive compounds (AID 1345084); details: Gynecologic cancer cell panel viability, ATPlite luminescence, 48 h; series mostly up to 57.5 µM; note: nearly all actives have a fitted effect of over 55% in size
# Procedure, shortened: (§3)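 Measured: luminescence after ATPlite addition (15 min, RT). Exposure: 48 h, 37 C, 5% CO2.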
# CAOV3 = assay: as above; details: Gynecologic cancer cell panel viability, ATPlite luminescence, 48 h; series mostly up to 57.5 µM
# Procedure, shortened: as §3
# CASKI = assay: as above; details: Gynecologic cancer cell panel viability, ATPlite luminescence, 48 h; series mostly up to 57.5 µM
# Procedure, shortened: as §3
# Es-2 = assay: as above; details: Gynecologic cancer cell panel viability, ATPlite luminescence, 48 h; series mostly up to 57.5 µM
# Procedure, shortened: as §3
# HeLa = assay: as above; details: Gynecologic cancer cell panel viability, ATPlite luminescence, 48 h; series mostly up to 57.5 µM
# Procedure, shortened: as §3
# HEK293 = assay: Cytotoxic Profiling of Annotated Libraries Using Quantitative High-Throughput Screening (AID 1296008); details: Five cell lines viability, CellTiter-Glo ATP luminescence, 48-72 h; max response: hits give low values; note: nearly all actives have a fitted effect of over 60% in size; note: potency is the fitted concentration of half-maximal effect
# Procedure, shortened: as §1
# HACAT [3] = assay: qHTS assay to identify novel small-molecules to repurpose for Merkel cell carcinoma treatment (AID 1296009); details: MCC and control cell lines, CellTiter-Glo viability, 72 h; at 44.8 µM (top of the series) unless noted; note: nearly all actives have a fitted effect of over 60% in size; note: potency is the fitted concentration of half-maximal effect
# Procedure, shortened: as §2
# MCC-26 = assay: as above; details: MCC and control cell lines, CellTiter-Glo viability, 72 h; series mostly up to 46 µM
# Procedure, shortened: as §2
# MKL-2 = assay: as above; details: MCC and control cell lines, CellTiter-Glo viability, 72 h; series mostly up to 46 µM
# Procedure, shortened: as §2
# UISO = assay: as above; details: MCC and control cell lines, CellTiter-Glo viability, 72 h; series mostly up to 46 µM
# Procedure, shortened: as §2
# W2 = assay: qHTS profiling for inhibitors of Plasmodium falciparum proliferation (AID 504749); note: nearly all actives have a fitted effect of over 60% in size; note: potency is the fitted concentration of half-maximal effect; details: P. falciparum in erythrocytes, SYBR Green DNA, 72 h; series mostly up to 28.7 µM
# Procedure, shortened: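 Fluorescence of SYBR Green-bound parasite DNA, read at 485/535 nm, served as the growth measure. Infected erythrocytes were cultured with compound 72 h; artemisinin (0.29 uM) and DMSO wells defined the normalization range.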
# NIH3T3 [4] = assay: qHTS assay to identify novel small-molecules to repurpose for Merkel cell carcinoma treatment (AID 1296009); details: MCC and control cell lines, CellTiter-Glo viability, 72 h; at 44.8 µM (top of the series); note: nearly all actives have a fitted effect of over 60% in size; note: potency is the fitted concentration of half-maximal effect
# Procedure, shortened: as §2
# HEK293T = assay: as above; details: MCC and control cell lines, CellTiter-Glo viability, 72 h; at 44.8 µM (top of the series) unless noted
# Procedure, shortened: as §2
compound,measurement,setting,value
CCCCC(CC)CN1CN(CC(CC)CCCC)CC(C)(N)C1 (stereo not drawn),max response,CRL-7250,-21.5%
same,max response,HaCat [1],-10.2%
same,max response,KB-3-1,-12.3%
same,max response,NIH3T3 [2],-12.8%
same,Potency,MCC-13,inactive
same,Potency,MKL-1,inactive
same,Potency,WaGa,inactive
same,Potency,C33A,inactive
same,Potency,CAOV3,inactive
same,Potency,CASKI,inactive
same,Potency,Es-2,inactive
same,Potency,HeLa,inactive
CCOc1ccccc1OCCN[C@H](C)Cc1ccc(OC)c(S(N)(=O)=O)c1,max response,HEK293,-5.03%
same,outcome,HaCat [1],inactive
same,max response,KB-3-1,4.78%
same,max response,NIH3T3 [2],2.8%
same,outcome,HACAT [3],inactive
same,Potency,MCC-13,inactive
same,Potency,MCC-26,inactive
same,Potency,MKL-1,inactive
same,Potency,MKL-2,inactive
same,Potency,UISO,inactive
same,Potency,WaGa,inactive
same,Potency,C33A,inactive
same,Potency,CAOV3,inactive
same,Potency,CASKI,inactive
same,Potency,Es-2,inactive
same,Potency,HeLa,inactive
CCCN(CCc1cccs1)[C@H]1CCc2c(O)cccc2C1,Potency,W2,1.35 µM (active)
same,max response,CRL-7250,-5.8%
same,outcome,HaCat [1],inactive
same,outcome,NIH3T3 [2],inactive
same,outcome,HACAT [3],inactive
same,Potency,MCC-13,inactive
same,Potency,MCC-26,inactive
same,Potency,MKL-1,inactive
same,Potency,MKL-2,inactive
same,outcome,NIH3T3 [4],inactive
same,Potency,UISO,inactive
same,Potency,C33A,inactive
same,Potency,CASKI,inactive
same,Potency,Es-2,inactive
same,Potency,HeLa,inactive
COc1cc(C(=O)NCc2ccc(OCCN(C)C)cc2)cc(OC)c1OC,Potency,W2,inactive
same,max response,CRL-7250,-8.61%
same,max response,HaCat [1],4.17%
same,max response,KB-3-1,-11.1%
same,max response,NIH3T3 [2],-0.23%
same,Potency,MCC-13,inactive
same,Potency,MCC-26,inactive
same,Potency,MKL-1,inactive
same,Potency,MKL-2,inactive
same,Potency,UISO,inactive
same,Potency,WaGa,inactive
same,Potency,C33A,inactive
same,Potency,CASKI,inactive
same,Potency,Es-2,inactive
same,Potency,HeLa,inactive
CC(C)[C@@H]1CC[C@@H](C)CC1=O,max response,HEK293,-11.3%
same,outcome,HaCat [1],inactive
same,max response,KB-3-1,-7.81%
same,max response,NIH3T3 [2],4.81%
same,outcome,HACAT [3],inactive
same,Potency,MCC-13,inactive
same,Potency,MCC-26,inactive
same,Potency,MKL-1,inactive
same,Potency,MKL-2,inactive
same,Potency,UISO,inactive
same,Potency,WaGa,inactive
same,Potency,C33A,inactive
same,Potency,CAOV3,inactive
same,Potency,CASKI,inactive
same,Potency,Es-2,inactive
same,Potency,HeLa,inactive
CC(C)(C)CC(C)(C)c1ccc(O)c(-n2nc3ccccc3n2)c1,Potency,W2,6.01 µM (active)
same,max response,HEK293,-0.0454%
same,outcome,HaCat [1],inactive
same,max response,KB-3-1,2.75%
same,max response,NIH3T3 [2],3.67%
same,outcome,HACAT [3],inactive
same,Potency,MCC-13,inactive
same,Potency,MCC-26,inactive
same,Potency,MKL-1,inactive
same,Potency,MKL-2,inactive
same,Potency,UISO,inactive
same,Potency,WaGa,inactive
same,Potency,C33A,inactive
same,Potency,CAOV3,inactive
same,Potency,CASKI,inactive
same,Potency,Es-2,inactive
same,Potency,HeLa,inactive
CC(C)CCCC(C)N (stereo not drawn),Potency,W2,inactive
same,Potency,CRL-7250,33.5 µM (active)
same,max response,HaCat [1],-0.769%
same,outcome,NIH3T3 [2],inactive
same,Potency,MCC-13,inactive
same,Potency,MCC-26,inactive
same,Potency,MKL-1,inactive
same,Potency,MKL-2,inactive
same,outcome,NIH3T3 [4],inactive
same,Potency,UISO,inactive
same,Potency,WaGa,inactive
same,Potency,C33A,inactive
same,Potency,CAOV3,inactive
same,Potency,CASKI,inactive
same,Potency,Es-2,inactive
same,Potency,HeLa,inactive
COc1cc(C(=O)N2CCCCCCC2)cc(OC)c1OC,Potency,W2,inactive
same,max response,HEK293,0.115%
same,outcome,HaCat [1],inactive
same,max response,KB-3-1,-4.88%
same,max response,NIH3T3 [2],2.92%
same,outcome,HACAT [3],inactive
same,Potency,MCC-13,inactive
same,Potency,MCC-26,inactive
same,Potency,MKL-1,inactive
same,Potency,MKL-2,inactive
same,Potency,UISO,inactive
same,Potency,WaGa,inactive
same,Potency,C33A,inactive
same,Potency,CAOV3,inactive
same,Potency,CASKI,inactive
same,Potency,Es-2,inactive
same,Potency,HeLa,inactive
c1ccc(-c2nc[nH]c2-c2ccccc2)cc1,Potency,W2,inactive
same,max response,CRL-7250,-18.7%
same,max response,HaCat [1],-29.5%
same,max response,KB-3-1,23.6%
same,max response,NIH3T3 [2],-7.14%
same,Potency,MCC-13,inactive
same,Potency,MCC-26,inactive
same,Potency,MKL-1,inactive
same,Potency,MKL-2,inactive
same,Potency,UISO,inactive
same,Potency,WaGa,inactive
same,Potency,CAOV3,inactive
same,Potency,CASKI,inactive
same,Potency,Es-2,inactive
same,Potency,HeLa,inactive
CC(C)(C)NC[C@H](O)COc1cccc2c1CCCC2=O,max response,CRL-7250,-0.218%
same,max response,HaCat [1],-26.5%
same,max response,NIH3T3 [2],-0.923%
same,Potency,MCC-13,inactive
same,Potency,MCC-26,inactive
same,Potency,MKL-1,inactive
same,Potency,MKL-2,inactive
same,Potency,UISO,inactive
same,Potency,WaGa,inactive
same,Potency,C33A,inactive
same,Potency,CASKI,inactive
same,Potency,Es-2,inactive
same,Potency,HeLa,inactive
CC(=O)Nc1ccc(OC(=O)c2ccccc2OC(C)=O)cc1,Potency,W2,inactive
same,outcome,HEK293,inactive
same,outcome,HaCat [1],inactive
same,max response,KB-3-1,-4.86%
same,outcome,NIH3T3 [2],inactive
same,outcome,HACAT [3],inactive
same,outcome,HEK293T,inactive
same,Potency,MCC-13,inactive
same,Potency,MCC-26,inactive
same,Potency,MKL-1,inactive
same,Potency,MKL-2,inactive
same,outcome,NIH3T3 [4],inactive
same,Potency,UISO,inactive
same,Potency,WaGa,inactive
same,Potency,C33A,inactive
same,Potency,CAOV3,inactive
same,Potency,CASKI,inactive
same,Potency,Es-2,inactive
same,Potency,HeLa,inactive
CO[C@H]1C=CO[C@@]2(C)Oc3c(C)c(O)c4c(O)c(c(/C=N/N5CCN(C)CC5)c(O)c4c3C2=O)NC(=O)/C(C)=C\C=C[C@H](C)[C@H](O)[C@@H](C)[C@@H](O)[C@@H](C)[C@H](OC(C)=O)[C@@H]1C,max response,CRL-7250,1.9%
same,max response,HaCat [1],-21.6%
same,max response,KB-3-1,-19.7%
same,max response,NIH3T3 [2],-0.808%
same,Potency,MCC-13,inactive
same,Potency,MCC-26,inactive
same,Potency,MKL-1,21.1 µM (active)
same,Potency,C33A,inactive
same,Potency,CAOV3,inactive
same,Potency,CASKI,inactive
same,Potency,Es-2,inactive
same,Potency,HeLa,inactive
COc1ccccc1N1CCN(CCCCNC(=O)c2ccc(-c3ccc(C(C)=O)cc3)cc2)CC1,Potency,W2,inactive
same,max response,CRL-7250,-9.94%
same,outcome,HaCat [1],inactive
same,max response,NIH3T3 [2],-11%
same,outcome,HACAT [3],inactive
same,Potency,MCC-13,inactive
same,Potency,MKL-1,inactive
same,Potency,MKL-2,inactive
same,Potency,UISO,inactive
same,Potency,WaGa,inactive
same,Potency,C33A,inactive
same,Potency,CAOV3,inactive
same,Potency,CASKI,inactive
same,Potency,Es-2,inactive
same,Potency,HeLa,inactive
